High-throughput results as filed in PubChem BioAssay.
IL-2 act = qHTS of IL-2 Activators; IL-2 activation reporter assay, cell-based qHTS; stimulated with anti-CD3/CD4/CD28 beads; in transgenic mouse T cells; activation, % (series mostly up to about 46 µM); 360,000 compounds, 0.065% hits; AID 652025, 2013; in the data active means activation above about 50%; inconclusive means mostly about 30% to 49%; further: 0% is about no effect
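Unstimulated transgenic mouse T cells preincubated 60 min with compound, then stimulated with anti-CD3/anti-CD4-coated beads plus anti-CD28 for 18 h at 37 degrees C. IL-2 response read as EGFP and DsRed fluorescence by plate cytometry.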
Epigenetic derep = Quantitative High-Throughput Screen for Regulators of Epigenetic Control | murine LDR cells, GFP reporter derepression, 30 h | Potency, µM (highest dose often 53.9 µM), inactives show at the highest dose GFP activation, most hits filed as activators | 280,000 compounds, 0.2% hits | AID 1865, 2009; further: potency means the concentration at half of the fitted maximal effect; % of control where 0% means no effect; nearly all actives have a fitted effect of over 60% in size
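Derepression of a silenced CMV-GFP reporter in murine LDR cells is scored by enumerating GFP-positive cells with a laser-scanning microplate cytometer after 30 hours of treatment at 37 C.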
PINK1 modulator = A Quantitative High throughput Screen to Identify Chemical Modulators of PINK1 Expression; 410,000 compounds, 0.2% hits; Potency, µM (highest dose often 76.6 µM), without a hit: at the highest dose activation (PINK1 increase), hits mostly activators; AID 624263, 2012; PINK1 immunofluorescence, high-content cytometry, 24 h; active means well fitted activation curve with a large enough effect; inconclusive means small, poorly fitted or top-dose-only effect; cell line not stated here; further: potency means the concentration at half of the fitted maximal effect; % of control where 0% means no effect; nearly all actives have a fitted effect of over 65% in size
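A stable cell line was treated with compounds at 5 concentrations for 24 hours, with CCCP as control. PINK1 levels and mitochondrial localization were measured by immunofluorescence with mitochondrial, cell and nuclear markers after fixation, read by laser-scanning cytometry.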
PKM2 activator = qHTS Assay for Activators of Human Muscle isoform 2 Pyruvate Kinase; Pyruvate kinase PKM (Homo sapiens), P14618; purified PKM2, Kinase-Glo ATP luminescence, activation; response scale: 0% is enzyme alone, no compound; Potency, µM (highest dose often 57.5 µM), for the others: at the highest dose activation, hits mostly activators; 260,000 compounds, 0.34% hits; further: potency means the concentration at half of the fitted maximal effect; on the % scale 0 is the no-effect control and ±100 the full control effect; nearly all actives have a fitted effect of over 55% in size
Target sequence (P14618 whole entry, looked up, canonical isoform): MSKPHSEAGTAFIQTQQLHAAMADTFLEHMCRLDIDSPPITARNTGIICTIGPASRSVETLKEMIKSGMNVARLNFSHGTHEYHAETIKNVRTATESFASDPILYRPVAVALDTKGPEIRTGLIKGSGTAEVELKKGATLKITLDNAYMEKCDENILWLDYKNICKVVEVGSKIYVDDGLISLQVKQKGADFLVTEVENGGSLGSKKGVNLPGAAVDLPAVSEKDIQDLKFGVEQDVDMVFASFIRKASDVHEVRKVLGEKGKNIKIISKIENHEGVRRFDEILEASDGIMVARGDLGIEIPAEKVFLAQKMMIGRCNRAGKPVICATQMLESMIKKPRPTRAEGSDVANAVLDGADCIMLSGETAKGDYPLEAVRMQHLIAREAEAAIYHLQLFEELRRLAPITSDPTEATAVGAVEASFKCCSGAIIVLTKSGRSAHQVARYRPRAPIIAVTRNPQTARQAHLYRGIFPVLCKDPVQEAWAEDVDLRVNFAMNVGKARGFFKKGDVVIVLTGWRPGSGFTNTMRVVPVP
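Purified hPK-M2 (>95%) run at intermediate activity with 0.1 mM ADP and 0.5 mM PEP in 50 mM imidazole pH 7.2, KCl, MgCl2; 1 h room temperature. ATP formed read by Kinase-Glo luminescence; normalized to uninhibited and no-enzyme controls.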
B2AR arrestin = qHTS assay of beta-arrestin-biased ligands of beta2-adrenergic receptor | Beta-2 adrenergic receptor (Homo sapiens), P07550 | 330,000 compounds, 0.02% hits | beta-arrestin recruitment to beta2AR, cell-based reporter | AID 492947, 2010 | Potency, µM (highest dose often 46.1 µM), inactives show top-dose activation, actives largely listed as activators;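 further: potency means the concentration at half of the fitted maximal effect; 0% = DMSO controls and full agonism = EC100 isoproterenol or metaproterenol; nearly all actives have a fitted effect of over 65% in size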
* marks the source's active call; other numbers are inactive results; ? = inconclusive; nt = not tested or not shown; [ ] = another dose, or the depositor's remark. The list is not random: actives were taken first. Their share in the collection is about 0.58%. Unless noted, the call rests on the fitted dose curve; in most records, active means well fitted curve in the direction sought with a large enough effect; inconclusive means small, poorly fitted or top-dose-only effect, or another doubt; inactive means no such curve, though single readings can be large; an effect the other way counts as inactive or inconclusive.

SMILES	IL-2 act	Epigenetic derep	PINK1 modulator	PKM2 activator	B2AR arrestin
CC(=O)Nc1ccc(N/C=C/C(=O)c2ccc(Cl)cc2)cc1	-1	nt	11µM*	10%	1%
Cc1c(CN2CCOc3c(O)cc(-c4nc5ccccc5s4)cc3C2)cnn1C	nt	nt	1%	nt	nt
O=C1CCCN1CCC12CC3CC(CC(C3)C1)C2	-2	0%	-4%	40µM*	-1%
O=S(=O)(c1cccc(Br)c1)N1CCN(S(=O)(=O)c2ccc3c(c2)OCCO3)CC1	1	nt	4%	nt	0%
CC1(C)CC2(CC(c3ccccc3F)c3ccc(O)c(O)c3O2)NC(=S)N1 (centres undefined)	-2	0%	-1%	2.8µM*	0%
Cc1cc(F)ccc1S(=O)(=O)Nc1ccccc1C(=O)Nc1ccccc1-c1nc2ccccc2[nH]1	-1	-1%	45µM*	3%	0%
Oc1ccc(NCc2cccs2)cc1	-1	nt	-1%	-10%[11.5 µM]	13µM*
Nc1c(C(=O)c2ccccc2)sc(Nc2ccc(Cl)c(Cl)c2)c1C(=O)Nc1ccccc1	nt	0%	16µM*	nt	nt
CC1(C)CC(=O)C2=C(C1)OC1=C(C(=O)CC(C)(C)C1)C2c1cc([N+](=O)[O-])cc([N+](=O)[O-])c1O	2	1%	3%	-10%	0%
COc1cc(N2CCCC2)c(OC)cc1/C=C(/C#N)c1ccc(Br)cc1	5	3.2µM*	21%	2%	0%
Cc1ccc(CNC(=O)Nc2cccs2)cc1	0	0%	0%	25µM*	0%
CCOC(=S)SCc1cn2ccc(C)cc2n1	-1	-3%	-4%	7.9µM*	0%
O=C([C@@H]1C[C@@H](Sc2nc3ccccc3[nH]2)CN1Cc1ccc(Cl)cc1)N1CCN(c2ccccc2F)CC1	nt	nt	1%	nt	nt
CCOC(=O)CSc1nnc(-c2ccoc2C)n1-c1ccc(OCC)cc1	-3	-7%	1%	40µM*	0%
CC(C)n1c(O)c(N=NC(=O)CNC(=O)Cc2ccc(Cl)cc2)c2ccccc21	-3	nt	-1%	21%	0%
Cn1c(CCNC(=O)C2CC23CCN(C(=O)C2=CCCC2)CC3)nc2ccccc21 (centres undefined)	nt	nt	0%	nt	nt
Cc1ccc(CN(Cc2cccnc2)C(=O)CN2C(=O)COc3ccccc32)o1	1	4%	3%[38.3 µM]	28µM*	0%
COc1ccc(N2C(=O)[C@@H]3C[C@H]2CN3Cc2cccn2-c2ccccn2)cc1Cl	nt	nt	0%	nt	nt
Cc1ccc(C(=O)Nc2cccc(-c3nc(CNC(=O)c4cccc(C)c4C)c(C)o3)c2)s1	nt	nt	1%	nt	nt
COCC1CCCN(Cc2ccc3c(c2)CN(C(=O)c2ccc(OC)nc2OC)CCO3)C1 (centres undefined)	nt	nt	0%	nt	nt
CN(C)C(=O)CSc1nnc2sc3ccccc3n12	0	0%	1%	-12%	0%
Cc1c(C(=O)NCC2CCCN(C)C2)cnn1-c1ncc2c(n1)-c1ccccc1CCC2 (centres undefined)	nt	nt	1%	nt	nt
CC(=O)N1CC(=O)N=C1SCC(=O)Nc1nc(C)c(-c2ccccc2)s1	0	6%	2%	20µM*	4%
CCOC(=O)/C=c1\s/c(=C\c2ccc3cc(OC)ccc3c2)c(=O)n1CC(=O)NCc1ccc2c(c1)OCO2	-2	7.9µM*	20µM*	-4%	0%
Cc1ccc(Nc2sc(C(=O)c3ccccc3)c(N)c2C(=O)Nc2ccc(Cl)cc2)cc1	nt	-1%	40µM*	nt	nt
SMILES	IL-2 act	Epigenetic derep	PINK1 modulator	PKM2 activator	B2AR arrestin
O=C(Nc1cccc(C(=O)OCc2cc(=O)n3nc(C4CC4)sc3n2)c1)c1cccc(Cl)c1	nt	16µM*	0%	nt	nt
COc1ccc(-n2c(CNC(=O)c3ccc(OC)cc3OC)nnc2SC)cc1	nt	nt	-1%	nt	nt
O=c1c2ccccc2sn1-c1ccc(S(=O)(=O)N2CCCCC2)cc1	-1	nt	0%	nt	nt
O=c1oc2ccccc2cc1-c1nc(-c2cccc(Cl)c2)cs1	nt	10%	1%	nt	nt
Cc1cc2c(cc1S(=O)(=O)Nc1cccc(F)c1)n(C)c(=O)c(=O)n2C	-4	nt	-2%	2µM*	0%
CC1(C)Cc2c(sc3[nH]c(=S)n(Cc4ccco4)c(=O)c23)CO1	1	?	nt	22%	0%
CNC(=S)N1CCN(S(=O)(=O)c2ccc3ccccc3c2)CC1	-2	nt	5%	20µM*	0%
O=C(OCCNc1ncc(C(F)(F)F)cc1Cl)c1ccc(S(=O)(=O)N2CCOCC2)cc1	3	-2%	3%[38.3 µM]	20µM*	0%
Cc1cc(=O)[nH]c(SCC(=O)Nc2ccc(Br)cc2)c1C#N	-2	-1%	16µM*	6%	-1%
CCS(=O)(=O)N1CCN(S(=O)(=O)c2ccc3c(c2)OCCO3)CC1	0	nt	1%	3.5µM*	0%
COc1ccc2c(n1)Sc1nc3ccccc3nc1N2	260*	6.3µM*	?	-6%	0%
CC1(C)CC(=Cc2cc(O)ccc2[N+](=O)[O-])C(=O)c2ccccc21	-2	nt	20µM*	nt	nt
Cc1ccc(C)c(CN2C[C@H](Sc3nc4ccccc4[nH]3)C[C@H]2C(=O)N2CCCN(C)CC2)c1	nt	nt	-1%	nt	nt
O=S(=O)(NCCNc1nccc(C(F)(F)F)n1)c1ccccc1	-1	0%	-1%	18µM*	-1%
COc1ccc(N2C(=O)CC(Sc3nnc(-c4ccccc4)o3)C2=O)cc1 (centres undefined)	-1	?	nt	20µM*	-1%
Cc1occc1C(=O)NCCN1Cc2ccccc2OC(c2ccccc2F)C1 (centres undefined)	nt	nt	0%	nt	nt
CCn1c2ccccc2c2cc(NC(=O)c3ccc(Br)o3)ccc21	1	14µM*	1%	21%	0%
CCOC(=O)N1CCc2c(sc3c2c(=O)n(-c2ccc(F)cc2)c(=O)n3CC(=O)c2ccc(Cl)cc2)C1	nt	16µM*	0%	nt	nt
O=[N+]([O-])c1ccc(Oc2cccc3cccnc23)c([N+](=O)[O-])c1	0	13µM*	6%	8%	-1%
CSc1ncccc1C(=O)NCC1Cc2cc(-c3cnccn3)ccc2O1 (centres undefined)	nt	nt	-1%	nt	nt
Cc1ccc(NS(=O)(=O)c2cc3c4c(cccc4c2)C(=O)NC3=O)cc1	0	-2%	11%	1%	0%
Cc1cc2nnc(SCC(=O)Nc3ccc(Cl)cc3)n2c(N)n1	1	nt	2%	?	0%
CC(C)Oc1ccc(C(=O)NCC2Cc3cc(F)cc(-c4cnccn4)c3O2)cc1 (centres undefined)	nt	nt	1%	nt	nt
CCCN1C=CC(=C/C=C(\C#N)C(=O)OCC)C=C1	nt	?	nt	-3%	0%
